According to PubChem BioAssay (NCI):
About 83,000 compounds went through this panel and 20% of them were active in at least one assay; those are over-represented in the sample as a whole.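 Growth was measured after 48 h exposure to one concentration of compound in 96-well plates. Values under 10 count as active.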 Values without a mark were called inactive. Calls of active or inactive are those of the source.

Columns and labels:
Assay in all cases: NCI-60 one-dose screen, 48 h (100 = growth as untreated, 0 = no growth, -100 = all killed)
Conditions in all cases: 10 µM unless noted
SK-MEL-2 melanoma = tested on: SK-MEL-2 melanoma
SN12C renal = tested on: SN12C renal
UO-31 renal = tested on: UO-31 renal
TK-10 renal = tested on: TK-10 renal
ACHN renal = tested on: ACHN renal
CAKI-1 renal = tested on: CAKI-1 renal
A498 renal = tested on: A498 renal
CCRF-CEM leukemia = tested on: CCRF-CEM leukemia
MOLT-4 leukemia = tested on: MOLT-4 leukemia

SMILES | growth (SK-MEL-2 melanoma) | growth (SN12C renal) | growth (UO-31 renal) | growth (TK-10 renal) | growth (ACHN renal) | growth (CAKI-1 renal) | growth (A498 renal) | growth (CCRF-CEM leukemia) | growth (MOLT-4 leukemia)
CCN1CCN(c2cc(C(=O)Nc3nc(-c4cc(OC)c(OC)c(OC)c4)cs3)cc(C(F)(F)F)c2)CC1 | 81.4% | 71.8% | 37% | 82.4% | 73.2% | 84% | 73.5% | 59% | 43.9%
O=C(/C=C/c1ccccc1)c1cccc(OCCCOc2cccc(C(=O)/C=C/c3ccccc3)c2)c1 | 101% | 94.2% | 74.2% | 107% | 102% | 86.4% | 92% | 76.5% | 86.9%
O=C(Nc1ccc(NC(=O)c2cc(=O)[nH]c3ccccc23)cc1)Nc1cccc(C(F)(F)F)c1 | 92.5% | 54.2% | 71% | 134% | 95% | 71.5% | 100% | 70.2% | 79.6%
CCN(CC)CCSc1nc(-c2ccccc2)c(C#N)c(=O)[nH]1 | 97% | 116% | 110% | 128% |  | 99.8% | 208% | 150% | 105%
CN(C)CCCC1(c2ccc(F)cc2)OCc2cc(-c3cccc4[nH]ccc34)ccc21 (configuration not stated) | 74.5% | 48.3% | -9.8% (active) | 58.5% | 9.24% (active) | 6.71% (active) | 72% | 16% | -8.64% (active)
CC1Cc2c(Cl)ncnc2N(C)c2ccc(F)cc21 (configuration not stated) | 110% | 106% | 79.6% | 98.9% | 103% | 91% | 101% | 95.6% | 89.2%
COc1ccccc1NC(=O)Cn1cc(CN2CCN(c3ccnc4cc(Cl)ccc34)CC2)nn1 | 112% | 98% | 66.8% | 102% | 95.3% | 80.2% | 94.8% | -34.8% (active) | 70.8%
N#CC1=C(c2ccc(Cl)cc2)Nc2c(c(-c3ccc(Cl)cc3)nn2-c2ccccc2)C12C(=O)Nc1ccc(Cl)cc12 (configuration not stated) | 74.9% | 56.5% | 23.5% | 44.9% | 34.6% | 35.8% | 51.6% | 35.9% | 35.1%
O=C(/C=C/c1cccs1)c1ccc(Cl)nc1 | 98% | 103% | 93.5% | 84.2% | 106% | 94% | 85.6% | 91.4% | 99.6%
COc1ccc(-c2nc(/C=C3\SC(=NCc4ccccc4)NC3=O)c3ccccn23)cc1 | -31.6% (active) | -19.7% (active) | -47.2% (active) | -52.4% (active) | -28.3% (active) | 3.18% (active) | -7.6% (active) | 16.2% | 11.1%
Cn1cc(-c2nc(-c3c[nH]c4ccncc34)cs2)c2ccccc21 | 93.1% | 77.5% | 57.9% | 88.3% | 24.7% | 19.8% | 85.3% | 0.202% (active) | 35.7%
CCCCC[C@@H]1Cc2cc(O)c(C(=O)O)c3c2[C@H](C[C@]2(OC[C@@H](CC(=O)[C@@](C)(CC)C(=O)OC)[C@@H]2C)O3)O1 | 101% | 92.4% | 99.6% | 109% | 97.5% | 99.9% | 122% | 116% | 90.2%
